Results reported in PubChem BioAssay (NCI).
Compounds without any hit were thinned out: in the full panel of roughly 83,000, 20% have a hit.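 Testing used 96-well plates and a 48-hour single-concentration exposure. Example: -40 means 40% of the starting cells died.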 Calls of active or inactive are those of the source. How the source made its calls: active means growth percent below 10; inactive means the rest.

Columns and labels:
Assay in all cases: NCI-60 one-dose screen, 48 h (100 = growth as untreated, 0 = no growth, -100 = all killed)
Conditions in all cases: 10 µM unless noted
[1] = test system: NCI-H23 lung
[2] = test system: NCI-H226 lung
[3] = test system: NCI-H322M lung
[4] = test system: HOP-62 NSCLC
[5] = test system: NCI-H460 lung
[6] = test system: HOP-92 NSCLC
[7] = test system: NCI-H522 lung
[8] = test system: A549/ATCC NSCLC
[9] = test system: 786-0 renal
[10] = test system: COLO 205 colon
[11] = test system: DU-145 prostate
[12] = test system: K-562 leukemia
[13] = test system: MALME-3M melanoma
[14] = test system: MDA-MB-231 breast
[15] = test system: RXF 393 renal
[16] = test system: SF-268 CNS
[17] = test system: SF-295 CNS
[18] = test system: SF-539 CNS
[19] = test system: UACC-257 melanoma
[20] = test system: M14 melanoma

Measured: growth

N=C(N)N=Nc1ccc(O)cc1
active: [17] 8.54% [100 µM]
inactive: [1] 68% [100 µM] | [2] 73.5% [100 µM] | [3] 80.2% [100 µM] | [4] 76.9% [100 µM] | [5] 84.1% [100 µM] | [6] 84% [100 µM] | [7] 37.7% [100 µM] | [8] 93.3% [100 µM] | [9] 28.9% [100 µM] | [10] 57.2% [100 µM] | [11] 80.4% [100 µM] | [12] 17% [100 µM] | [13] 85.2% [100 µM] | [14] 103% [100 µM] | [15] 20.8% [100 µM] | [16] 77.5% [100 µM] | [18] 15.2% [100 µM] | [19] 95.6% [100 µM]

CC1(C)CC[C@]2(C(=O)NCCNCCN)CC[C@]3(C)C(=CC[C@@H]4[C@@]5(C)CCC(=O)C(C)(C)[C@@H]5CC[C@]43C)[C@@H]2C1
inactive: [1] 93.3% | [2] 78.1% | [3] 81.1% | [4] 70.4% | [6] 39.7% | [7] 27.2% | [8] 32.6% | [9] 78.3% | [11] 32.5% | [15] 50.1% | [16] 72.7% | [17] 96.7% | [18] 76.5% | [19] 92.8%
active: [5] -55.8% | [10] -66.6% | [12] -47.9% | [13] -65% | [14] 6.83%

COc1cnc2c(c1)C(=O)c1c-2n(CCCNC(C)C)c(=O)c2cc([N+](=O)[O-])ccc12
active: [1] -67.8% | [2] -58.8% | [3] -31.6% | [4] -53.2% | [5] -74.1% | [6] -80.1% | [7] -56.6% | [8] -65.5% | [9] -88.2% | [10] -74.3% | [11] -58.4% | [12] -14.4% | [13] -58.2% | [14] -60.5% | [15] -80.7% | [16] -61.2% | [17] -76.2% | [18] -63% | [19] -67%

CC(C)/C=C/CC[C@](C)(O)[C@H]1CC[C@]2(C)[C@@H]1CC[C@@H]1[C@@]3(C)C/C(=C/c4cccc(C(F)(F)F)c4)C(=O)C(C)(C)[C@@H]3CC[C@]12C
inactive: [1] 96.3% | [2] 94.9% | [3] 105% | [4] 103% | [5] 98.6% | [6] 92.7% | [7] 96.2% | [8] 85% | [9] 101% | [10] 113% | [11] 96.8% | [12] 86.2% | [13] 100% | [14] 88.9% | [15] 105% | [16] 93.3% | [17] 101% | [18] 97.6% | [19] 95.2% | [20] 91.5%

CN(C)c1ccc(-c2ccc(-c3ccc(C(=N)N)c(F)c3)s2)cc1
inactive: [13] 71.3% | [19] 111% | [20] 97.5%
active: [1] -67.1% | [2] -60.1% | [3] 0.0772% | [4] -75.2% | [5] -77.5% | [6] -79.4% | [7] -61.4% | [8] -83.2% | [9] -93.7% | [10] -74.7% | [11] -93.7% | [12] -34.3% | [14] -78.4% | [15] -83.2% | [16] -56.9% | [17] -88.1% | [18] -93%

Cc1ccncc1C(=O)O
inactive: [1] 92.7% | [2] 101% | [3] 101% | [4] 113% | [5] 99.6% | [6] 88.4% | [7] 128% | [8] 90.1% | [9] 103% | [10] 128% | [11] 101% | [12] 116% | [13] 96.2% | [14] 101% | [15] 118% | [16] 94.8% | [17] 99.8% | [18] 94.4% | [19] 102% | [20] 100%

Cc1ccc(-c2nn(Cc3cn(-c4cc(C)nc5ccccc45)nn3)c3ncnc(N)c23)cc1
inactive: [1] 68.7% | [2] 35% | [3] 40.6% | [4] 60.4% | [5] 68.4% | [7] 55.5% | [8] 44.1% | [9] 48.6% | [10] 54.7% | [11] 47.8% | [12] 53.2% | [13] 52.5% | [14] 33.1% | [15] 27.3% | [16] 35.8% | [17] 66.5% | [18] 74.7% | [19] 42.5% | [20] 52.7%
active: [6] -0.284%

CC(=O)c1c(C)[nH]c(-c2nc3ccc(N4CCN(C)CC4)cc3[nH]2)c1-c1ccc2c(c1)OCCO2
inactive: [1] 50.1% | [2] 47.9% | [3] 45.8% | [4] 33.7% | [5] 62.7% | [6] 39% | [7] 48.7% | [8] 44% | [9] 40.9% | [10] 12.7% | [11] 74.3% | [12] 31.2% | [13] 33.7% | [14] 36% | [15] 49.2% | [16] 68.8% | [17] 44.4% | [18] 41.7% | [19] 48.2%

O=c1[nH]c2c3ccncc3cc(-c3cccc(Cl)c3)c2c2cnccc12
active: [4] 0.205% | [5] 5.33% | [6] 5.61% | [15] -16.5% | [18] 2.59%
inactive: [1] 50.8% | [2] 29.6% | [3] 56.2% | [7] 53.7% | [8] 27.4% | [9] 17.4% | [10] 25.4% | [11] 39.5% | [12] 75% | [13] 69.1% | [14] 35.1% | [16] 53.9% | [17] 31.4% | [19] 49.5% | [20] 55.2%

C=C(C)[C@@H]1CC[C@]2(c3nnc(-c4ccncc4)o3)CC[C@]3(C)[C@H](CC[C@@H]4[C@@]5(C)CCC(=O)NC(C)(C)[C@@H]5CC[C@]43C)[C@@H]12
inactive: [1] 94.7% | [2] 87.8% | [3] 94.3% | [4] 97.9% | [5] 98.5% | [6] 71.9% | [7] 93.9% | [8] 92.8% | [9] 96.2% | [10] 109% | [11] 108% | [12] 80.5% | [13] 101% | [14] 89.8% | [15] 97.9% | [16] 89.5% | [17] 99.4% | [18] 96.9% | [19] 97.9% | [20] 99%

Cn1c(=O)c2c(nc(Br)n2CC(=O)Nc2ccc(F)cc2)n(C)c1=O
inactive: [1] 95.8% | [2] 103% | [3] 111% | [4] 96.9% | [5] 109% | [6] 87.6% | [7] 81.3% | [8] 92.5% | [9] 95.3% | [10] 104% | [11] 109% | [12] 104% | [13] 103% | [14] 90.1% | [15] 108% | [16] 108% | [17] 108% | [18] 100%

Clc1ccc2c(NCCNc3nc(-c4ccccc4)cc(-c4ccccc4)n3)ccnc2c1
active: [1] -47.3% | [2] -56.2% | [3] -10.5% | [4] -73.6% | [5] -73% | [6] -66.8% | [7] -69.9% | [8] -75.2% | [9] -90.8% | [10] -72.2% | [11] -34.1% | [12] -46.6% | [13] -89.3% | [14] -80.9% | [15] -88.2% | [16] -59.7% | [17] -75.8% | [18] -81.1% | [20] -75.4%
inactive: [19] 77.8%

CCCCC/C(=C\c1ccccc1)C1OC(C)C(C)O1 (stereo unspecified)
inactive: [1] 90.2% | [2] 83.4% | [3] 112% | [4] 93.5% | [5] 107% | [6] 95% | [7] 68.5% | [8] 68.5% | [9] 91.2% | [10] 106% | [11] 103% | [12] 91.3% | [13] 104% | [14] 99.7% | [15] 102% | [16] 95.3% | [17] 104% | [18] 99.7% | [19] 70.1% | [20] 87.8%

COc1ccc(C2=NN(c3nc(-c4ccc(OC)cc4)c(C#N)c(=O)n3C)C(=O)CC2)cc1
inactive: [1] 99.8% | [2] 86.1% | [3] 91.9% | [4] 105% | [5] 103% | [6] 77.9% | [7] 94.1% | [8] 104% | [9] 109% | [10] 109% | [11] 115% | [12] 101% | [13] 81.6% | [14] 83.5% | [15] 97.5% | [16] 100% | [17] 93.6% | [18] 93.6%

CCC1C(=O)COC1=O (stereo unspecified)
active: [14] -22.4%
inactive: [1] 95.7% | [2] 100% | [3] 104% | [4] 77.1% | [5] 105% | [6] 80.6% | [7] 77.7% | [8] 64.1% | [9] 101% | [10] 100% | [11] 108% | [12] 92% | [13] 99.3% | [15] 122% | [16] 101% | [17] 97.9% | [18] 105% | [19] 81.8%
